According to PubChem BioAssay (Tox21):
Inconclusive results are not listed. Active and inactive are the calls of the source. Calls come from the whole dose curve.

biological target: Thyrotropin receptor (Homo sapiens) (UniProt P16473); assay: qHTS assay to identify small molecule agonists of the thyroid stimulating hormone receptor (TSHR) signaling pathway (AID 1224843); details: TSHR-HEK293 cells, cAMP HTRF, agonist mode, 30 min; series mostly up to 92.4 µM; activation: at the top concentration; note: nearly all actives have a fitted effect of over 45% in size
Sequence (P16473 whole entry, looked up): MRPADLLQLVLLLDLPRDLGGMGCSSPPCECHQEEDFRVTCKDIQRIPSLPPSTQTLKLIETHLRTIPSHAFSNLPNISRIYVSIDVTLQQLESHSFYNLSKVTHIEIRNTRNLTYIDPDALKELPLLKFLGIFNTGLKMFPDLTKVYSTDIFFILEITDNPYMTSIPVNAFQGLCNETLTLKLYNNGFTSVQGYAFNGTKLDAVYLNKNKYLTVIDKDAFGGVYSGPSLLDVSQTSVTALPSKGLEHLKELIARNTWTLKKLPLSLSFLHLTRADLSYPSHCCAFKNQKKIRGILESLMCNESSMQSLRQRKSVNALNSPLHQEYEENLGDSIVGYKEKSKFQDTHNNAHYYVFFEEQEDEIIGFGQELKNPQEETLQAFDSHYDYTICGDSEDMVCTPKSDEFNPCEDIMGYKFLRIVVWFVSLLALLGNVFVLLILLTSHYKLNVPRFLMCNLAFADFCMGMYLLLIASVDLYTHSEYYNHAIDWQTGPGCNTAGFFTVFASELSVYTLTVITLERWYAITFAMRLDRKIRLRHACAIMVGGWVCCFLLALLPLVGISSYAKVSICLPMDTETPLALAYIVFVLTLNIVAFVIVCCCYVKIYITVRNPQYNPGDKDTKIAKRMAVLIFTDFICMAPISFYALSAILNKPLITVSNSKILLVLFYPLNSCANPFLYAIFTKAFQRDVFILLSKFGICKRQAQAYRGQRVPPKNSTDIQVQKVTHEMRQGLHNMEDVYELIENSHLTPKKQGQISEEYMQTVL
How it was run: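 Steps: seed 800 TSHR-HEK293 cells per well; add test compound and hold 30 min at ambient temperature; dispense cAMP-d2 then anti-cAMP cryptate; incubate 1 h at ambient; measure fluorescence intensity.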
% is set by controls: 0 for no effect and ±100 for the full control effect.

Row | Structure (SMILES) | activation
1 | O=C(/C=C/c1ccc(O)c(O)c1)O[C@@H]1C[C@@](OC(=O)/C=C/c2ccc(O)c(O)c2)(C(=O)O)C[C@@H](O)[C@@H]1O | -1.68% [at 42.5 µM] (inactive)
2 | CC(C)(c1ccccc1)c1ccccc1 | -4.02% (inactive)
3 | Cc1cccc(O)c1N | -0.355% (inactive)
4 | CC1(C)S[C@@H]2[C@H](NC(=O)C(c3ccccc3)S(=O)(=O)O)C(=O)N2[C@H]1C(=O)O (stereo not given in full) | 5.78% [at 42.5 µM] (inactive)
5 | CC[C@]1(O)C[C@H]2CN(CCc3c([nH]c4ccccc34)[C@@](C(=O)OC)(c3cc4c(cc3OC)N(C=O)[C@H]3[C@@](O)(C(=O)OC)[C@H](OC(C)=O)[C@]5(CC)C=CCN6CC[C@]43[C@@H]65)C2)C1 | 0.308% [at 42.5 µM] (inactive)
6 | CC(=O)Nc1ccc(C)cc1C | 3.65% (inactive)
7 | NC(=O)c1ccncc1 | 6.18% (inactive)
8 | O=C(Cn1ccnc1[N+](=O)[O-])NCCO | 2.68% [at 42.5 µM] (inactive)
9 | CC1CC(C)C(=O)C1=O (stereo not given) | -5.67% (inactive)
10 | CC(=O)c1cc2ccccc2s1 | 1.28% [at 42.5 µM] (inactive)
11 | Cc1cscn1 | 6.22% (inactive)
12 | OCCN1CCN(CCCN2c3ccccc3Sc3ccc(Cl)cc32)CC1 | -2.31% [at 42.5 µM] (inactive)
13 | Clc1cc(Cl)nc(Cl)n1 | 0.987% (inactive)
14 | Brc1cc(Br)c(Oc2cc(Br)c(Br)cc2Br)cc1Br | -3.67% [at 42.5 µM] (inactive)
15 | CCCCCC[C@@H](O)C/C=C\CCCCCCCC(=O)O | -8.27% (inactive)
16 | OC1(c2ccccc2)CCNCC1 | 10.4% [at 42.5 µM] (inactive)
17 | CCOC(=O)c1ccc(O)c(O)c1 | -7.77% [at 42.5 µM] (inactive)
18 | C=C/C(C)=C/C/C=C(\C)CCC=C(C)C | 18% (inactive)
19 | CCC(C)(C)OC | -6.46% (inactive)
20 | Cc1ccccc1S | -23.8% [at 42.5 µM] (inactive)

Row | Structure (SMILES) | activation
21 | O=[N+]([O-])c1cc(C2CCCCC2)c(O)c([N+](=O)[O-])c1 | -3.63% (inactive)
22 | O=[N+]([O-])c1ccc(Nc2ccc(Nc3ccccc3)c(S(=O)(=O)O)c2)c([N+](=O)[O-])c1 | -0.449% (inactive)
23 | Clc1ccc(Nc2nnc(Cc3ccncc3)c3ccccc23)cc1 | 5% [at 42.5 µM] (inactive)
24 | O=C=Nc1cccc(C(F)(F)F)c1 | -16.9% (inactive)
25 | CCCCC(CC)CN (stereo not given) | -13.6% (inactive)
26 | OCCOCC#CCOCCO | 2.45% (inactive)
27 | CC(C)=CCC/C(C)=C/CC/C(C)=C/C(=O)OCC(=O)[C@@]1(O)CC[C@H]2[C@@H]3CCC4=CC(=O)C=C[C@]4(C)[C@H]3[C@@H](O)C[C@@]21C | -4.08% [at 42.5 µM] (inactive)
28 | CC(C)(C)CC(=O)OCC(=O)[C@@]1(O)CC[C@H]2[C@@H]3CCC4=CC(=O)C=C[C@]4(C)[C@H]3[C@@H](O)C[C@@]21C | -3.41% [at 42.5 µM] (inactive)
29 | COc1ccccc1N1CCN(CC(O)COc2cccc3ccccc23)CC1 (stereo not given) | 14.4% [at 42.5 µM] (inactive)
30 | COc1ccc(OC(=O)N(CC(=O)O)Cc2ccc(OCCc3nc(-c4ccccc4)oc3C)cc2)cc1 | -1.68% [at 42.5 µM] (inactive)
31 | O=C(O)C[C@H](NC(=O)OCc1ccccc1)C(=O)O | -0.177% (inactive)
32 | CC(C)=CCC1C(=O)N(c2ccccc2)N(c2ccccc2)C1=O | 2.58% [at 42.5 µM] (inactive)
33 | c1ccc2sc(SN(C3CCCCC3)C3CCCCC3)nc2c1 | -13.7% (inactive)
34 | Cc1ccc2c(Br)cc(Br)c(O)c2n1 | -0.448% [at 42.5 µM] (inactive)
35 | COc1ccccc1N1CCN(CCCCNC(=O)c2ccc(-c3ccc(C(C)=O)cc3)cc2)CC1 | -9.14% [at 42.5 µM] (inactive)
36 | c1csc(SSc2cccs2)c1 | 17.1% (inactive)
37 | CCC1NC(=O)c2cc(S(N)(=O)=O)c(Cl)cc2N1 (stereo not given) | 0.101% [at 42.5 µM] (inactive)
38 | CCOc1ccccc1O[C@H](c1ccccc1)[C@H]1CNCCO1 | -0.646% [at 42.5 µM] (inactive)
39 | C/C=C\C/C=C/CCCCCCCCOC(C)=O | 12.6% (inactive)
40 | COC(=O)CS | 0.0782% (inactive)
